Tb PGK inh – qHTS Assay to Find Inhibitors of Phosphoglycerate Kinase; actives 0.043% (n = 380,000); PGK/GAPDH coupled, Kinase-Glo luminescence, 60 min; Potency, µM (doses to about 57.5 µM), for the others: top-dose activity change, negative = inhibition, usual class: inhibitors; active = well fitted inhibition curve with a large enough effect; inconclusive = small, poorly fitted or top-dose-only effect; inactive = no such curve, though single readings can be large or run the other way; note: potency is the fitted concentration of half-maximal effect; nearly all actives have a fitted effect of over 60% in size
Target sequence (P07378 whole entry, looked up): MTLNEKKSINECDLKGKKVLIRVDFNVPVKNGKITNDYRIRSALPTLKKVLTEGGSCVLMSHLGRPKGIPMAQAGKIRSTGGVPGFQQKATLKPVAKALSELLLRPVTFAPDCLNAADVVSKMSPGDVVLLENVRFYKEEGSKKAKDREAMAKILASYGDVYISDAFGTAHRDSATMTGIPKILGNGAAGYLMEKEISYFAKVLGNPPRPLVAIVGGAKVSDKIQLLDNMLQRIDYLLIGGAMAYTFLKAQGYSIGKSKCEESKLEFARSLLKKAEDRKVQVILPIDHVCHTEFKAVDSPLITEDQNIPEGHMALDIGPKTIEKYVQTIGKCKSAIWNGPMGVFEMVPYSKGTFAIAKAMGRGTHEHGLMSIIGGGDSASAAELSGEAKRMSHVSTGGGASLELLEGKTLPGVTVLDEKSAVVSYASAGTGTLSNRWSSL
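Luminescent ATP detection (Kinase-Glo Plus) follows a 60-minute room-temperature incubation, with wells lacking PGK as controls. Buffer: 100 mM TEA (pH 7.6), 5 mM MgCl2, 0.01% Tween-20. Coupling enzyme GAPDH (100 nM final) supplies unstable 1,3-BPG in-well.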
PI5P4K alpha inh – qHTS for Inhibitors of phosphatidylinositol 5-phosphate 4-kinase (PI5P4K); actives 1.2% (n = 330,000); AID 652105, 2013; max response, %; Phosphatidylinositol 5-phosphate 4-kinase type-2 alpha (Homo sapiens), P48426; PI5P4Kalpha enzyme, ADP-Glo luminescence, 60 min; hits give low values; active = max response of -50% or lower; inconclusive = between -30% and -50%; inactive = -30% or higher; note: value at the top dose of about 77 µM
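Luminescence from ADP-Glo served as readout of PI5P4Kalpha activity in a qHTS format. Reaction: enzyme, substrate, compound, ATP at 5 microM final, 60 min at RT.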
PI4K2A block – qHTS for small molecular inhibitors of PI4K2A. Phosphatidylinositol 4-kinase type 2-alpha (Homo sapiens), Q9BTU6. purified PI4K2A, ADP-Glo luminescence, 1 h; hits give low values. activity change, negative = inhibition, % at 76.9 µM. actives 0.13% (n = 420,000); in the data active = activity change below about -50%; inconclusive = mostly about -30% to -49%;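 note: -100% = wells without enzyme as full effect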
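Compounds are screened against recombinant PI4K2A using PI as substrate and ATP, the latter dispensed at 300 microM. Reactions run one hour at ambient temperature before ADP-Glo detection; full inhibition defined by wells lacking enzyme.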
Pin1 inh – qHTS Assay to Find Inhibitors of Pin1 | Pin1 FP peptide displacement, HiFluor488, 10 min | Potency, µM (titrated, usually from 115 µM), without a hit: top-dose activity, negative = inhibition, actives largely listed as inhibitors | AID 504891, 2011 | actives 0.009% (n = 390,000) | Peptidyl-prolyl cis-trans isomerase NIMA-interacting 1 (Homo sapiens), Q13526; active = well fitted inhibition curve with a large enough effect in the polarisation, with a control signal flat, not every such curve was filed as active; inconclusive = small, poorly fitted or top-dose-only effect, or effect the other way, or a change in a side signal; inactive = no such curve, though single readings can be large or run the other way; the % refers to the polarisation; note: potency is the fitted concentration of half-maximal effect
Target sequence (Q13526 whole entry, looked up): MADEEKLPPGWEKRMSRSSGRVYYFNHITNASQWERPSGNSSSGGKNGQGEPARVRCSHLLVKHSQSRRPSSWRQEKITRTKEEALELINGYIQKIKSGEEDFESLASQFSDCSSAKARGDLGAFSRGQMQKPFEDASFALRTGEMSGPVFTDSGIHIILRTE
Starred values were filed as active, the others as inactive; i = inactive; ? = inconclusive; nt = no result shown. Shown is part of a subset that was picked to be rich in hits. Unless noted, % is set by controls: 0 for no effect and ±100 for the full control effect.

SMILES	Tb PGK inh	PI5P4K alpha inh	PI4K2A block	Pin1 inh
CC(C1SC(=S)NC1=O)C1SC(=S)NC1=O (centres undefined)	-13%	-78*	-27	nt
C[C@@H]1[C@@H](Sc2ccccc2)CC(=O)O[C@@H]1c1ccc(-c2ccccc2)cc1	-6%	10	-63*	-3%
COc1ccc(N2CCN(C(=O)c3c(C)oc4ncnc(N5CCCCC5)c34)CC2)cc1	11%	nt	-2	1%
COc1ccc(C)cc1Nc1n[n+](-c2ccccc2)c(-c2cc(OC)c(OC)cc2Br)s1	-4%	-16	-9	4%
C/C(N)=C(/C#N)C(=O)CSc1nnc(Nc2c(C)cccc2C)s1	?	-100*	6	?
O=C(N/N=C/c1cc(Br)c(O)c(Br)c1O)c1ccc2c(c1)OCCO2	-5%	-56*	5	-3%
Cc1cccc2c1CCCC2=O	-8%	-2	-3	-3%
Cc1ccc(C2NC(=S)N3C(c4ccc(C)cc4)NC(=S)N23)cc1 (centres undefined)	6%	-79*	-12	nt
O=C(N/N=C/c1ccc([N+](=O)[O-])o1)c1sc2ccccc2c1Cl	-10%	-62*	-13	?
O=c1[nH]c(NC2CCCCC2)c([N+](=O)[O-])c(=O)[nH]1	i	-76*	1	0%
O=C(CSc1nnc(CCc2ccccc2)n1-c1ccc(Cl)cc1)c1ccccc1	-9%	-50*	-1	2%
C=CC(=O)Nc1cccc(Oc2ccnc3[nH]ccc23)c1	7%	-72*	2	?
O=[N+]([O-])c1cc2no[n+]([O-])c2cc1N1CCCCC1	-1%	-80*	-11	?
N#Cc1nc(Nc2cccc(Br)c2)nc(NC2CCCC2)n1	nt	nt	nt	69%
COc1ccc(NC(=O)CSc2nc(NS(=O)(=O)c3ccccc3)cc(=O)[nH]2)cc1	?	nt	-53*	nt
C/C=C\C=C/C(=O)Nc1cccc(C2=NOC3(C2)C[C@@H](C(N)=O)N(C(=O)CCCCC)C3)c1 (some centres undefined)	-9%	-67*	-7	2%
Cc1nc(CN(C)c2ncnc3cc(-c4ccc5c(c4)OCO5)ccc23)cs1	nt	nt	nt	-3%
COc1cc(OC)cc(C(=O)Nc2ccc(Nc3ccccc3)cc2)c1	-13%	-8	-5	8%
Cc1cccc(C)c1NC(=O)C(c1ccnc2ccccc12)n1c(=O)c(-c2ccco2)nc2ccccc21 (centres undefined)	nt	-72*	-7	nt
O=C(CN1C(=O)S/C(=C\C=C\c2ccccc2)C1=O)Nc1cccc(O)c1	5%	-27	4	12%
O=C(c1ccc2c(c1)C(=O)N(Cc1ccco1)C2=O)N1CCOCC1	-2%	nt	2	-3%
CCOC(=O)c1nn(-c2ccccc2)c(=O)c2c(N)scc12	-12%	-61*	?	?
CC[C@]12c3[nH]c4cc(-c5ccco5)ccc4c3CCN1C(=O)[C@@H](CC(=O)NCC13CC4CC(CC(C4)C1)C3)C[C@@H]2C(=O)N1CCN(C(=O)c2ccco2)CC1	-1%	-51*	-23	64%
CCOc1ccc(NC(=O)C2CCN(S(=O)(=O)c3ccc4c(c3)oc(=O)n4C)CC2)cc1	i	nt	-13	2%
O=C(NN1CCCC1)NS(=O)(=O)c1ccc(Cl)cc1	nt	nt	0	nt
SMILES	Tb PGK inh	PI5P4K alpha inh	PI4K2A block	Pin1 inh
O=C(O)c1ccc(N2CCc3ccccc32)c([N+](=O)[O-])c1	0%	-79*	-3	2%
CC1CCC(C(C)C)C(OC(=O)COC(=O)c2ccc(N)cc2)C1 (centres undefined)	-9%	26	8	?
c1nc(NCCc2cnc[nH]2)c2ccc(-c3ccc4c(c3)OCO4)cc2n1	nt	nt	nt	6%
COc1cc(-c2cnc3c(NC=O)cc(-c4cccc(NC(C)=O)c4)cn23)cc(OC)c1OC	nt	-60*	-9	nt
CCc1nnc(NC(=O)CC(=O)Nc2ccccc2C(=O)O)s1	11%	nt	-8	-5%
O=c1nc2s/c(=C\c3ccco3)c(=O)n2nc1Cc1ccc(F)cc1	?	-56*	?	nt
CNS(=O)(=O)c1cccc(C(=O)OCC(=O)c2ccc[nH]2)c1	-14%	-62*	-15	?
COCCCNc1cc(C)nc2ccccc12	-5%	1	17	-10%
COc1ccccc1C(=O)NNC(=S)NC(=O)c1sc2ccccc2c1Cl	-2%	?	-2	-2%
Cc1ccccc1CN1CCCCC(NC(=O)c2ccccc2C(F)(F)F)C1=O (centres undefined)	nt	nt	-6	nt
COc1ccc(C(=O)N(Cc2ccco2)Cc2cccs2)cc1	nt	nt	nt	-13%
Nc1nc(N)c(N=Nc2ccc(S(N)(=O)=O)cc2)c(=O)[nH]1	i	-62*	-13	-4%
C/C=C\C=C/C(=O)Nc1cccc(C2=NOC3(C2)C[C@H](C(N)=O)N(C(=O)Cc2ccc([N+](=O)[O-])cc2)C3)c1 (some centres undefined)	i	-57*	-26	?
Cc1ccc(NC(=O)Cn2sc3nc(C)cc(C)c3c2=O)c(Cl)c1	1%	-72*	-1	3%
O=C(NNc1nc(-c2ccccc2)cs1)c1ccc(F)cc1	-3%	-5	3	-8%
COc1cc(OC)cc(C(=O)Nc2nnc(NC(=S)Nc3ccccc3)s2)c1	-4%	-55*	-5	144%
C=Cc1c(C)c2cc3[nH]c(cc4nc(cc5nc(cc1[nH]2)C(C)=C5CCC(=O)O)C(CCC(=O)O)=C4C)c(C)c3C=C	10µM*	-51*	?	32µM*
CCCOC(=O)c1c(NC(=O)C2C3C=CC(C3)C2C(=O)O)sc2c1CCC(C)C2 (centres undefined)	-13%	-59*	1	?
COc1ccnc2c1CCCCC2S(=O)c1nc2ccccc2[nH]1 (centres undefined)	nt	nt	-2	nt
NC(=O)c1sc2nc3c(c(-c4ccco4)c2c1N)CCC3	i	nt	0	2%
Nc1nc(N)c(N=Nc2ccc(SCC(=O)O)cc2)c(=O)[nH]1	-6%	-64*	-21	7%
Cn1c(CNc2ccccc2)cc(=O)n(C)c1=O	2%	nt	-69*	-6%
O=C(O)c1cc(-c2ccc(/C=C3\NC(=O)N(c4ccc(Cl)cc4)C3=O)o2)ccc1Cl	32µM*	?	-8	?

Compound activity: PubChem BioAssay, National Center for Advancing Translational Sciences (NCATS)
